This note sets out measurements from PubChem BioAssay (Tox21).

The source made the active and inactive calls. Calls follow the shape of the dose curve; as a rule, active = well fitted curve in the direction sought with a large enough effect in the repeat runs; inconclusive = weak or mixed curves; inactive = flat fitted curve, though single readings scatter.

The nature of one test: qHTS assay to test for compound auto fluorescence at 590 nm (red) in HepG2 cells (AID 720674). The following applies: HepG2 autofluorescence, red 540/590 nm, 1 h; series mostly up to 91.3 µM. The gist of the method: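 Intrinsic compound fluorescence in the red window (Ex/Em 540/590 nm) is measured in attached HepG2 cells exposed for 1 hr, DMSO vehicle as baseline, benchmarked to Rose Bengal sodium.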
A general note: Quantitative high-throughput screening tests each substance at several concentrations.
Consider `CC1(C)[C@@H]2CC[C@@]1(C)[C@H](O)C2`, for which the molecule was classed as inactive.
In the case of `CC(C)C1CCC(O)CC1` (stereo not given), the result was inactive.
Still for that read-out and setting: to `CC(C)NNC(=O)c1ccncc1` belongs “inactive”.
The same measure, in the same setting: as for `CC(=O)c1cnccn1`, the entry is “inactive”; as for `NC(=O)Cc1cccc2ccccc12`, “inactive”; as for `C=CN1CCCCCC1=O`, “inactive”.
The same measure, in the same setting: to `O=C1NC(=O)C2CC=CCC12` (stereo not given) belongs “inactive”; to `c1coc(CNc2ncnc3nc[nH]c23)c1`, “inactive”.
Take `CC(C)[C@H]1CC[C@@H](C)CC1=O`: the molecule was called inactive.
On the same count and under the same terms, as for `CC(=O)N1C[C@H](O)C[C@H]1C(=O)O`, the entry is “inactive”; as for `CCCCCCCCN1CCCC1=O`, “inactive”; as for `CC1=NN(c2cc(S(=O)(=O)O)ccc2Cl)C(=O)C1N=Nc1ccccc1` (stereo not given), “inactive”.
For the molecule `CCCCCCCCCCCCCCC(=O)O`, the molecule was called inactive.
The same measure, in the same setting: as for `COC(=O)Nc1ccc(Cl)c(Cl)c1`, the entry is “inactive”.
For `Nc1ccccn1`, the outcome was inactive.
Same read-out and setting: to `CCCCS(=O)(=O)N[C@@H](Cc1ccc(OCCCCC2CCNCC2)cc1)C(=O)O` belongs “inactive”; to `CC(C)CCCO`, “inactive”; to `CC(C)C[C@@H](N)C(=O)O`, “inactive”.
Still for that read-out and setting: to `Clc1cc(Cl)c(Cl)nc1Cl` belongs “inactive”; to `CC(=O)c1ccc2ccccc2c1`, “inactive”.
The same measure, in the same setting: as for `CCCCCC(C)N` (stereo not given), the entry is “inactive”; as for `CCOC(=O)COc1cc(-n2ncc(C(F)(F)F)c(C)c2=O)c(F)cc1Cl`, “inactive”.
Regarding `O=C(O)Cc1csc(-c2ccc(Cl)cc2)n1`, the molecule was classed as inactive.
`C=C(C)C(=O)OCC1CCCO1` (stereo not given): the call was inactive.
In the case of `Nc1c2c(nc3c1CCC3)CCCC2`, the result was inactive.
Regarding `C[N+]1(C)[C@@H]2CC(OC(=O)[C@H](CO)c3ccccc3)C[C@H]1[C@@H]1O[C@@H]12` (stereo not given in full), the result was inactive.
Still for that read-out and setting: as for `CN1CCN(c2cc3c(nn2)Oc2ccccc2N3C)CC1`, the entry is “inactive”; as for `Cc1cccc(C)c1NC(=O)CC12CCCN1CCC2`, “inactive”.
As for `O=C(O)CCSCCC(=O)O`, the result was inactive.
With `CCOC(=O)CCC(=O)OCC`, the molecule was classed as inactive.
Still for that read-out and setting: to `CCN(CC#N)c1cccc(C)c1` belongs “inactive”.
Still for that read-out and setting: as for `O=C(O)CNC(=O)c1ccc(CO)o1`, the entry is “inactive”; as for `CC(=O)Oc1cccc(C)c1`, “inactive”; as for `NO`, “inactive”.
On the same count and under the same terms, as for `O=CN(CCO)CCO`, the entry is “inactive”.
As to `c1ccc(CCc2ccccc2)cc1`, the molecule was classed as inactive.

A further test in a line: qHTS assay to test for compound auto fluorescence at 535 nm (green) in HepG2 cells (AID 720675). The following applies: green autofluorescence 485/535 nm, 1 h; series mostly up to 91.3 µM.
In the case of `CC1(C)[C@@H]2CC[C@@]1(C)[C@H](O)C2`, the call was inactive.
The same measure, in the same setting: as for `CC(C)NNC(=O)c1ccncc1`, the entry is “inactive”; as for `CC(=O)c1cnccn1`, “inactive”.
For the molecule `NC(=O)Cc1cccc2ccccc12`, the outcome was inactive.
Turning to `C=CN1CCCCCC1=O`, the outcome was inactive.
With `O=C1NC(=O)C2CC=CCC12` (stereo not given), the result was inactive.
Still for that read-out and setting: to `CC(C)[C@H]1CC[C@@H](C)CC1=O` belongs “inactive”; to `CCCCCCCCN1CCCC1=O`, “inactive”; to `CC1=NN(c2cc(S(=O)(=O)O)ccc2Cl)C(=O)C1N=Nc1ccccc1` (stereo not given), “inactive”.
Same read-out and setting: as for `COC(=O)Nc1ccc(Cl)c(Cl)c1`, the entry is “inactive”; as for `Nc1ccccn1`, “inactive”; as for `CCCCS(=O)(=O)N[C@@H](Cc1ccc(OCCCCC2CCNCC2)cc1)C(=O)O`, “inactive”.
On the same count and under the same terms, as for `CC(C)CCCO`, the entry is “inactive”; as for `CC(C)C[C@@H](N)C(=O)O`, “inactive”; as for `Clc1cc(Cl)c(Cl)nc1Cl`, “inactive”.
Turning to `CC(=O)c1ccc2ccccc2c1`, the result was inactive.
Same read-out and setting: to `CCCCCC(C)N` (stereo not given) belongs “inactive”; to `CCOC(=O)COc1cc(-n2ncc(C(F)(F)F)c(C)c2=O)c(F)cc1Cl`, “inactive”; to `O=C(O)Cc1csc(-c2ccc(Cl)cc2)n1`, “inactive”.
On the same count and under the same terms, to `C=C(C)C(=O)OCC1CCCO1` (stereo not given) belongs “inactive”.
Still for that read-out and setting: to `Nc1c2c(nc3c1CCC3)CCCC2` belongs “inactive”; to `CN1CCN(c2cc3c(nn2)Oc2ccccc2N3C)CC1`, “inactive”; to `Cc1cccc(C)c1NC(=O)CC12CCCN1CCC2`, “inactive”.
Turning to `O=C(O)CCSCCC(=O)O`, the molecule was called inactive.
Same read-out and setting: as for `CCOC(=O)CCC(=O)OCC`, the entry is “inactive”.
Still for that read-out and setting: to `CCN(CC#N)c1cccc(C)c1` belongs “inactive”.
The same measure, in the same setting: as for `O=C(O)CNC(=O)c1ccc(CO)o1`, the entry is “inactive”; as for `CC(=O)Oc1cccc(C)c1`, “inactive”.
Regarding `O=CN(CCO)CCO`, the molecule was called inactive.
